Screens as filed in PubChem BioAssay.
Hits are enriched below; roughly 2.7% of the tested compounds scored in any of these assays.
F508del corr – F508del CFTR correction, initial screen, CFBE line, single point; CFBE cells, YFP halide quenching; stimulated with forskolin plus potentiator P3; % fluorescence drop versus neutral controls; activity (quench increase), % at 7.58 µM; actives 0.36% (n = 350,000); AID 720511, 2013;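 active = mean added fluorescence quench of at least 8% versus neutral control, with both replicates also reaching 8%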;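 also: cells transiently co-express mutant CFTR-F508del with the halide-sensitive YFP; corrector assay measuring rescue of mutant channel to the surface after 24 h compound exposure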
MPTP block – mitochondrial permeability transition pore inhibitors, primary screen, biochemical, isolated mouse mitochondria, absorbance; Ca2+ swelling absorbance, 30 min; inhibition, % at 10 µM; actives 1.4% (n = 360,000);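 active = inhibition of 50% or more, scaled per plate between neutral and stimulator controls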
CendR NRP1 mod – modulators of CendR peptide binding to NRP-1, primary screen, biochemical, fluorescence polarization, uHTS. FAM-RPARPAR peptide binding to NRP-1. inhibition, % at 25 µM. actives 0.85% (n = 360,000);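 active = inhibition or corrected inhibition above about 18%, plus a signal ratio from 0.5 to 1.5, limit read from the data, passing the limit was not always enough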
ATG4B inhibitor – ATG4B protease inhibitors, primary screen, biochemical, fluorescence, uHTS | ATG4B cleavage of LC3-PLA2, NBD-HPC fluorescence, 1 h | actives 0.51% (n = 340,000) | AID 504462, 2011 | inhibition, % at 8.33 µM; in the data active = inhibition above about 40%
SKN-1 block – suppressors of acrylamide-induced Pgst-4::GFP reporter in worms, primary screen, SKN-1 inhibitor project, whole organism, uHTS, GFP/RFP fluorescence ratio, strain VP596; AID 624304, 2012; C. elegans VP596 Pgst-4::GFP/RFP ratio, 24 h; actives 0.49% (n = 360,000); inhibition, % at 21.8 µM;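 active = interference check ratio from 0.5 to 1.5 plus GFP to RFP signal ratio inhibition reaching or exceeding a fixed threshold, cut at about 30% in these data, passing the limit was not always enough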
Of the large screens only hits and unclear results are named; the others gave an inactive call; ! = a repeat was not active.

COc1ccc(C2C(C(=O)OC(C)C)=C(C)N=c3s/c(=C\c4cccs4)c(=O)n32)cc1 (stereo not drawn)	SKN-1 block 43 (no result: F508del corr)
COc1ccccc1C#Cc1ccc2c(c1)O[C@@H](CN(C)C(C)=O)[C@H](C)CN([C@@H](C)CO)S2(=O)=O	none (no result: MPTP block, CendR NRP1 mod, ATG4B inhibitor, SKN-1 block)
Cn1cnnc1SCC(=O)Nc1ccc(S(=O)(=O)N2CCOCC2)cc1	F508del corr 12
Cc1ccc(C(=O)OCCn2cc(C#N)c(=O)[nH]c2=O)cc1	CendR NRP1 mod 27 (no result: F508del corr)
N#Cc1nc(NCC(F)F)nc(Nc2cc(F)cc(F)c2)n1	F508del corr 8.0
COc1ccc2oc(=N)c(C(=O)Nc3ccccc3)cc2c1	none (no result: F508del corr)
Cn1c(=O)[nH]c(=O)c2c1nc(N1CCOCC1)n2CCCSc1ncccn1	CendR NRP1 mod 22 (no result: F508del corr)
C[C@@H]1CCCCO[C@H](CN(C)C(=O)Nc2ccccc2)[C@@H](C)CN([C@H](C)CO)C(=O)c2cc(NC(=O)Nc3ccc(F)cc3)ccc2O1	none (no result: MPTP block, CendR NRP1 mod, ATG4B inhibitor, SKN-1 block)
CCC1CSC(Nc2ccc(C(=O)/C=C/c3cccc(C)c3)cc2)=N1 (stereo not drawn)	SKN-1 block 54
CC[N+](C)(C)CC/C=C1/c2ccccc2Sc2ccc(Cl)cc21	none
Cc1nc2nc(CSc3nnc(C)s3)cc(=O)n2[nH]1	CendR NRP1 mod 24!
CCn1c(NC)cc(=O)n(C)c1=O	CendR NRP1 mod 21 (no result: F508del corr)
COCc1cc(CN2CCCC2)c(O)c2ncccc12	none (no result: F508del corr)
Cc1cc(C)cc(N(CCC(=O)O)S(=O)(=O)c2ccc3ccccc3c2)c1	CendR NRP1 mod 42 (no result: F508del corr)
O=C(Nc1ccc(F)cc1)c1ccc(S(=O)(=O)N2CCOCC2)o1	CendR NRP1 mod 25
CO[C@H]1CN(C)C(=O)c2cc(NC(=O)C3CC3)ccc2OC[C@@H](C)N(Cc2ccc(F)cc2)C[C@@H]1C	none (no result: MPTP block, CendR NRP1 mod, ATG4B inhibitor, SKN-1 block)
C[C@@H](NC(=O)C[C@@H]1CC[C@H]2[C@@H](COC[C@H](O)CN2Cc2cc(F)ccc2F)O1)c1ccccc1	none (no result: MPTP block, CendR NRP1 mod, ATG4B inhibitor, SKN-1 block)
COc1ccc(S(=O)(=O)N(C)C[C@@H]2Oc3c(NC(=O)NC4CCCCC4)cccc3C(=O)N([C@@H](C)CO)C[C@@H]2C)cc1	none (no result: MPTP block, CendR NRP1 mod, ATG4B inhibitor, SKN-1 block)
CCCCn1c(CN2CCN(c3cccc(Cl)c3)CC2)nc2c1c(=O)[nH]c(=O)n2C	F508del corr 14
COc1cccc(NC(=O)COc2ncnc3sc(C)c(C)c23)c1	none (no result: F508del corr)
COc1cccc(S(=O)(=O)N(C)C[C@H]2Oc3cc(C4=CCCCC4)ccc3S(=O)(=O)N([C@H](C)CO)C[C@@H]2C)c1	none (no result: MPTP block, CendR NRP1 mod, ATG4B inhibitor, SKN-1 block)
C=CC[C@@H](CC(=O)N[C@H](CO)Cc1ccccc1)C(=O)N[C@H](COC(=O)[C@@H](CC=C)CC(=O)OC(C)(C)C)Cc1c[nH]c2ccccc12	CendR NRP1 mod 27
CCc1ccc(-c2ccc3nnc(SCC(N)=O)n3n2)cc1	CendR NRP1 mod 24
Cc1ccc(N2CCN(S(=O)(=O)N3CCCCCC3)CC2)cc1Cl	none
O=C(Cn1cccc1C(=O)c1ccccc1)NCCc1ccccc1	none
C[C@@H](c1ccccc1)N1C[C@@H](COCc2ccccc2)Oc2cc(N3CC[C@@H](N(C)C)C3)ccc2S1(=O)=O	CendR NRP1 mod 25 (no result: ATG4B inhibitor)
O=C1c2cccc3c(N4CCCCC4)ccc(c23)C(=O)N1CCO	none (no result: F508del corr)
COc1ccc(NC(=O)Nc2cccc(OC)c2)cc1	none (no result: F508del corr)
CN1OC[C@@H]2CN[C@H](c3ccc(N4CCCCC4)cc3)C[C@@H]21	none (no result: MPTP block, CendR NRP1 mod, ATG4B inhibitor, SKN-1 block)
COc1ccc(C(=O)N/N=C(\C)c2ccccn2)cc1OC	none
COc1ccc2c3c(n(C)c2c1)[C@H](CO)N(C(=O)Nc1cccc(F)c1)CC31CN(C)C1	none (no result: MPTP block, CendR NRP1 mod, ATG4B inhibitor, SKN-1 block)
CC(=O)C[C@@H](O)CC(=O)[C@H]1OC(=O)[C@@H](C)C/C=C\Cc2ccccc21	none (no result: ATG4B inhibitor)
COCCNC(=O)/C(C#N)=C/c1c(N2CCN(c3cccc(Cl)c3)CC2)nc2c(C)cccn2c1=O	CendR NRP1 mod 19
COc1cc(/C=C2\SC(=Nc3ccc(Cl)c(C(=O)O)c3)NC2=O)c(Br)c(Br)c1O	F508del corr 29
CC(C)C[C@H](NC(=O)OC(C)(C)C)c1nnc(SCc2cccc(F)c2)o1	CendR NRP1 mod 44 (no result: F508del corr)
OCCNc1ncnc2ccc(Br)cc12	CendR NRP1 mod 44.2 (no result: F508del corr)
COc1ccc(-n2nc(C(=O)NCC(=O)NC3CCCCCC3)c3ccccc3c2=O)c(OC)c1	CendR NRP1 mod 19
Cc1ccc(S(=O)(=O)/N=S(/C)c2ccccc2)cc1 (stereo not drawn)	CendR NRP1 mod 32 (no result: F508del corr)
CN1CCN(c2ccc(NC(=O)c3ccc(Oc4ccccc4)cc3)cc2)CC1	SKN-1 block 37
